# According to PubChem BioAssay (EPA / NIEHS):
# The source made the active and inactive calls. Rule for the calls: active = hit-call score of the fitted dose curve at least 0.9, where 1 is the maximum; inactive = score below 0.9.
# Test: CEETOX_H295R_11DCORT: CeeTox H295R High-throughput Steroidogenesis Assay for 11-Deoxycortisol (11DCORT) (AID 2283432);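 for AC50: 11-deoxycortisol secreted into the medium measured by LC-MS/MS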
# Conditions: actives raise or lower the signal
# Protocol: CEETOX_H295R is a cell-based, multiplexed-readout assay that uses H295R, a human adrenal gland cell line, with measurements taken at 48 hours after chemical dosing in a 96-well plate.CEETOX_H295R_11DCORT is one of 23 assay component(s) measured or calculated from the CEETOX_H295R assay. It is designed to make measurements of hormone induction, a form of inducible reporter, as detected with absorbance signals by HPLC-MS-MS technology.Data from the assay component CEETOX_H295R_11DCORT was analyzed into 1 assay endpoint. This assay endpoint, CEETOX_H295R_11DCORT, was analyzed with bidirectional fitting relative to DMSO as the negative control and baseline of activity. Using a type of inducible reporter, gain or loss-of-signal activity using HPLC-MS-MS was used to understand synthesis of 11-Deoxycortisol in H295R cell line at 48hr of chemical exposure. To generalize the intended target to other relatable targets, this assay endpoint is annotated to the steroid hormone intended target family, where the subfamily is glucocorticoids.
# Cell culture and media preparation procedures were conducted in accordance with OECD Test No. 456 guidelines, with minor modifications. H295R cells (ATCC CRL-2128) were expanded for 5 passages and frozen in batches in liquid nitrogen. Prior to the steroidogenesis assay, H295R cells were thawed and passed at least 4 times. The maximum passage was 10. Cells were maintained in a 1:1 mixture of DMEM/F12 supplemented with 5ml/L ITS+ Premix (BD Bioscience) and 12.5 ml/L Nu-Serum (BD Bioscience). After seeding cells into 96-well plates at 50-60% confluency, cells were allowed to adhere overnight. Prior to chemical testing, culture medium was replaced with 175 uL medium containing 10 uM forskolin to stimulate steroidogenesis for 48 hours. Following prestimulation, forskolin medium was replaced with medium containing test chemical solubilized in DMSO (ensuring a final concentration of 0.1% DMSO). Test chemicals were incubated for 48 hours, then the medium was removed and split into 2 vials containing approximately 75uL each, and stored at -80 C prior to hormone analysis. For steroid quantification, media samples were shipped to OpAns, LLC (Durham, NC) on dry ice, and samples were thawed to room temperature prior to liquid-liquid extraction. Steroid hormones were extracted from media samples using methyl tertbutyl ether (MTBE). An extra derivatization with dansyl chloride was included for estrogen (estrone and estradiol) detection only. Steroid hormones were separated by HPLC, eluted using a reverse phase C18 gradient with electrospray positive ionization, followed by quantification by tandem mass spectrometry (MS/MS). Data were acquired on a MassHunter Workstation Acquisition version B03.01 (Agilent Technologies, Inc.) and processed using MassHunter Quantitative Analysis for QQQ. Accuracy was determined for each hormone analyte from 3 standards to determine upper and lower limits of quantification (ULOQ and LLOQ, respectively) using a 7-point standard curve. Precision and accuracy of the extraction and quantification methods were calculated as the percent relative standard deviation (%RSD) of the spiked standards and percent spiked standard recovered, respectively. The goal was to achieve 100% accuracy (i.e., recover all spiked-in standard at quantification with minimal loss during run time) and good precision (i.e., have %RSD <15% to ensure reproducibility). Test medium was removed following chemical exposure, and cell viability was evaluated in the same wells by MTT. MTT procedures were as follows: after removal of test medium, 500 uL of 0.5 mg/ml of 3-[4,5-dimethylthiazol-2-y]2,5-diphenyltetrazoliumbromide solution was added to the cells. Following a 4-hour incubation at 37 C and 5% CO2 to allow formazan-crystal formation, the MTT solution was removed and blue formazan salt crystals were solubilized using 500uL anhydrous isopropanol with shaking for 20 minutes. […]
SMILES,outcome,AC50
CCc1cc(C(C)(C)C)c(O)c(C(C)(C)C)c1,inactive,–
C=C1CC[C@H](O)C/C1=C/C=C1\CCC[C@]2(C)[C@@H]([C@H](C)/C=C/[C@H](C)C(C)C)CC[C@@H]12,–,19.8 µM (active)
CC=Cc1ccc(OCC)c(O)c1,inactive,–
CC(C)Nc1nc(N)nc(Cl)n1,inactive,–
COc1ccc(N=Nc2cc(C)c(N=Nc3ccc(S(=O)(=O)O)cc3)cc2OC)cc1,inactive,–
CC(C)(C)CC(C)(C)c1ccc(OCCOCC[N+](C)(C)Cc2ccccc2)cc1,inactive,–
COCCc1ccc(OCC(O)CNC(C)C)cc1 (stereo unspecified),–,28.6 µM (active)
COc1ccc(CCN2CCC(Nc3nc4ccccc4n3Cc3ccc(F)cc3)CC2)cc1,–,1.49 µM (active)
Nc1ccc(N)c2c1C(=O)c1ccccc1C2=O,–,7.09 µM (active)
CCC(C)c1cc([N+](=O)[O-])cc([N+](=O)[O-])c1OC(=O)OC(C)C (stereo unspecified),inactive,–
Cc1cc(=O)oc2cc(N(C)C)ccc12,inactive,–
CCCCCCCCN1CCCC1=O,inactive,–
BrCc1cccc(Oc2ccccc2)c1,inactive,–
CC(CN=Cc1ccccc1O)N=Cc1ccccc1O (stereo unspecified),–,3.89 µM (active)
CC1(C)C(=O)N(Cl)C(=O)N1Br,inactive,–
CCOC(=O)[C@@H](C)Oc1ccc(Oc2nc3ccc(Cl)cc3o2)cc1,inactive,–
